We go through 92 molecules from PubChem BioAssay AID588458 (Sanford-Burnham Center for Chemical Genomics, 2011).

Hit rate of the full screen: of about 360,000 compounds, about 3,000 (0.83%) were called active. The sample as a whole holds a higher share of actives than the screen did. A number with no mark means an inactive call. Cut-off read from the data, not from the text of the source: active = inhibition above about 50%; inactive = the rest.

For the assay, the target named is DNA (cytosine-5)-methyltransferase 1 (Homo sapiens) (UniProt P26358). In words: inhibition of DNA methyltransferase DNMT1 – biochemical, molecular beacon, fluorescence, HinP1I cleavage, uHTS, primary screen (AID 588458). Particulars: at 10 µM, stronger effect = higher value.
DNA (cytosine-5)-methyltransferase 1 (Homo sapiens), sequence (P26358 504-1616 limits assumed): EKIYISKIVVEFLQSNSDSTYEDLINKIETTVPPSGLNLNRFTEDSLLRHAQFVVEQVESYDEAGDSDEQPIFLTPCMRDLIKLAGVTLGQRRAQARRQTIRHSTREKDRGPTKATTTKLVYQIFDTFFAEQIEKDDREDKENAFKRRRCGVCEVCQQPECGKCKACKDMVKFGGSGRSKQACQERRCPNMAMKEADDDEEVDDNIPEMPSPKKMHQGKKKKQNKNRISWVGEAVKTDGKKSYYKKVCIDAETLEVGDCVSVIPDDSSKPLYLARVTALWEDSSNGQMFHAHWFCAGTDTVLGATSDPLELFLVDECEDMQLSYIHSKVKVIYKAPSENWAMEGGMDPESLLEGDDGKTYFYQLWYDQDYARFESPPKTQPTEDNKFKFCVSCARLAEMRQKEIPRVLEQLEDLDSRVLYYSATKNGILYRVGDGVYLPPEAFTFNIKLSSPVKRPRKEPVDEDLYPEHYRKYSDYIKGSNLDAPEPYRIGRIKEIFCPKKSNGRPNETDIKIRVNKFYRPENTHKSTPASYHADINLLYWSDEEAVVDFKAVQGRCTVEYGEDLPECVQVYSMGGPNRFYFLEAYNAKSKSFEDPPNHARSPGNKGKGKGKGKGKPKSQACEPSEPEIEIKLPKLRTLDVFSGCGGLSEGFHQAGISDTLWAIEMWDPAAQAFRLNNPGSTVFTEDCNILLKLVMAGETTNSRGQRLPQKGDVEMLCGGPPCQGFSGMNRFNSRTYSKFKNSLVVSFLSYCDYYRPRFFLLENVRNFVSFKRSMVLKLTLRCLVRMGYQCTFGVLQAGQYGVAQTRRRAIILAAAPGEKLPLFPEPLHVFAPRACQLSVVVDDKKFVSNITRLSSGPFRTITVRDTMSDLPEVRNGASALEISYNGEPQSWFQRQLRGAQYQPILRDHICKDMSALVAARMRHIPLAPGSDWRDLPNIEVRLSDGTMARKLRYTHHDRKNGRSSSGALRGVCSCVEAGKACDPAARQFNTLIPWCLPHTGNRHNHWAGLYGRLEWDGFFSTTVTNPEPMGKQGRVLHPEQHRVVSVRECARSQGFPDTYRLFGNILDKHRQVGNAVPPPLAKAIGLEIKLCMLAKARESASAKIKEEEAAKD
For `CN=C1C=C/C(=N/N=c2\ccn(O)cc2C)C=C1C`, the inhibition (reported as % activation of signal) was -3.81%.
In the case of `O=C(O)C1CCC(CNS(=O)(=O)c2ccc(Br)cc2)CC1` (configuration not stated) it was 0.46%.
The figure for `CCOC(=O)c1c(NC(=S)NC(=O)/C=C/c2cccs2)sc(C)c1C` is 58.9% (active); for `Cc1cnc(CN(C)C(=O)C2CCC(=O)N(CCc3cccc(F)c3)C2)[nH]1` (configuration not stated) it is 1.88%.
The figure for `CN(Cc1cc2cc(F)ccc2[nH]1)Cc1nc(-c2cnccn2)no1` is 0.73%; for `CC1(Oc2cccc(F)c2)CCN(Cc2ccccc2OC(F)F)C1` (configuration not stated) it is 8.51%; for `COc1ccc(CC(=O)Nc2ccc(-c3nnc(-c4ccccc4)o3)cc2)cc1` it is 63.9% (active).
Consider `COc1ccc(C(CC(=O)Nc2ccc(C)cc2)NC(=O)C(F)(F)F)cc1` (configuration not stated), for which the inhibition (reported as % activation of signal) is 1.22%.
For `COc1ccc(NC(=O)CN(C)C(=O)c2ccc(COc3ccccc3)o2)cc1`, the inhibition (reported as % activation of signal) is 1.54%.
The figure for `CCOC(=O)C/C(C)=N\Nc1ccc([N+](=O)[O-])cc1[N+](=O)[O-]` is 8.42%.
`O=c1[nH][nH]c(C(F)(F)F)c1C=NCc1ccccc1Cl`: the inhibition (reported as % activation of signal) was -3.13%.
Take `CCc1nnc(NS(=O)(=O)c2ccc(NC(=S)NC(=O)/C=C/c3cccs3)cc2)s1`: the inhibition (reported as % activation of signal) was 9.17%.
In the case of `Cc1noc(C)c1CSCC(=O)N(CCC(C)C)c1c(N)n(Cc2ccccc2)c(=O)[nH]c1=O` it was -0.4%.
In the case of `CNc1ccc(SC#N)cc1` it was -16.1%; in that of `COc1cccc(NC(=O)c2ccc3c(SCC(=O)O)c4c(nc3c2)CCCC4)c1`, 9.48%; in that of `CCc1ccc(NC(=O)CS(=O)CC(=O)NCCCc2ccccc2)cc1` (configuration not stated), 58.9% (active).
In the case of `CN(C)CC(C)(C)CNC(=O)c1cc(Br)cc(Br)c1O` it was -5.18%; in that of `O=C(Nc1ccc(C(=O)NCc2ccccc2Cl)cc1)C1=CSCCO1`, -10.3%.
`COc1cccc(CC(=O)N2CCCC(CCC(=O)N3CCN(c4ccccn4)CC3)C2)c1` (configuration not stated): the inhibition (reported as % activation of signal) is -0.42%.
Turning to `Cc1ccccc1NC(=O)Cn1c(=O)n(CC2CCCO2)c(=O)c2ccccc21` (configuration not stated), the inhibition (reported as % activation of signal) is 1.1%.
The figure for `Cc1noc(C)c1COC(=O)COc1ccc(-c2ccccc2)cc1` is -6.7%; for `COC(=O)COc1ccc2c(c1C)O/C(=C\c1ccco1)C2=O` it is -2.61%; for `COC(=O)c1ccc(C(=O)NC2CC(C)(C)Cc3c2cnn3-c2ccc(F)cc2)nc1` (configuration not stated) it is -1.04%.
In the case of `CS(=O)(=O)c1ccc2c(c1)SC1=NC(=O)/C(=C/c3ccco3)C(=N)N12` it was 74.4% (active).
Consider `CCOC(=O)c1sc(=NC(=O)/C=C/c2cccs2)n(C)c1C`, for which the inhibition (reported as % activation of signal) was 10.1%.
Turning to `Cc1ccc(/C=C/C(=O)Nc2cc(S(=O)(=O)N3CCCCCC3)ccc2OCC(F)(F)F)o1`, the inhibition (reported as % activation of signal) was -10.7%.
In the case of `COc1ccc(/C=C2\SC(=N)N(c3ccc(F)cc3)C2=O)cc1` it was 59% (active); in that of `COc1ccc(/C=C/C(=O)OCC(=O)N2CCN(S(=O)(=O)c3ccc(C)cc3C)CC2)cc1OC`, -0.56%; in that of `COc1ccc(OCC(=O)NNC(=O)C2CCC2)cc1`, 0.09%.
In the case of `Cc1cc2nc(-c3ccc(Cl)cc3)c(Cc3cccc(F)c3)n2c(C)c1Br` it was 37.2%; in that of `CCOC(=O)c1c(NC(=O)Cn2nc(C(F)(F)F)cc2C)sc2c1CCC2`, -22.3%; in that of `CC(CO)N1CCS(=O)(=O)CC1` (configuration not stated), 4.55%.
The figure for `CCc1nn(-c2cc(Oc3cccc4ccccc34)nc(-c3ccccc3)n2)c(N)c1C#N` is 56.2% (active); for `CCN(CC)S(=O)(=O)c1ccc(N2CC(C(=O)NCc3cccnc3)CC2=O)cc1` (configuration not stated) it is 2.78%; for `O=C(COc1ccc(Cl)cc1)Nc1ccccc1CO` it is 0.96%.
On to `C=CCn1c(=NC(=O)c2ccc(S(=O)(=O)N3CCCC3)cc2)sc2cc(NC(C)=O)ccc21`, for which the inhibition (reported as % activation of signal) was 57.7% (active).
In the case of `CC1(C)C2CC=C(/C=N/NC(=O)c3ccc(Cl)cc3)C1C2` (configuration not stated) it was 2.7%.
In the case of `CC1(C)CC(=O)C(C2c3ccccc3S(=O)(=O)c3ccccc32)C(=O)C1` it was 1.21%; in that of `COc1cc(NC(=S)NNC(=O)CC(C)C)c(OC)cc1Cl`, -0.35%; in that of `CCN1CC=C2C(C#N)=C(N)C(C#N)(C#N)[C@H](c3ccoc3)[C@H]2C1`, 0.41%.
In the case of `O=C(COc1ccccc1)Nc1ccc(F)cc1` it was 2.46%; in that of `CCOc1cc(CNCCN(C)C)c(Cl)cc1OCC(=O)NCCc1ccccc1`, 2.37%; in that of `CC(=O)[C@@]12O[C@@H]1C[C@H]1[C@@H]3CC[C@H]4C[C@@H](O)CC[C@]4(C)[C@H]3CC[C@@]12C`, 1%.
Take `O=S(=O)(Nc1ccc2[nH]ncc2c1)c1ccccc1Cl`: the inhibition (reported as % activation of signal) was -2.94%.
In the case of `CC(=O)N/C(=C/c1ccc(OC(F)F)cc1)C(=O)O` it was -1.65%.
Take `C[C@@H]1CN([C@H](C)CO)C(=O)CCCn2cc(nn2)CO[C@H]1CN(C)S(C)(=O)=O`: the inhibition (reported as % activation of signal) is 2.33%.
The figure for `O=C(CCS(=O)(=O)c1ccc(Br)cc1)NCCc1ccc(Cl)cc1` is 68.7% (active).
The figure for `CC(=O)NC1C(Oc2ccc(C)cc2)OC2COC(c3ccco3)OC2C1O` (configuration not stated) is 3.51%; for `CC1CCN(C(=O)CCc2nnc3ccc(NCc4ccco4)nn23)CC1` it is -2.17%.
In the case of `Cc1ccc(NC(=O)c2cnc(SCC(=O)NCC3CCCO3)n(C)c2=O)cc1` (configuration not stated) it was -0.68%; in that of `Oc1ccc2ccc3cccc[n+]3c2c1`, 59% (active); in that of `Nc1c(C(=O)O)cnn1-c1ccccc1`, -0.06%.
As to `CCCc1cc(=O)[nH]c(SCC(=O)Nc2sc3c(c2C#N)CCCC3)n1`, the inhibition (reported as % activation of signal) is -0.63%.
The figure for `CCC(=O)Nc1cccc(C2=NOC3(C2)C[C@@H](C(N)=O)N(C(=O)c2cc([N+](=O)[O-])cc([N+](=O)[O-])c2C)C3)c1` (some centres not stated) is 4.19%; for `CN(C)CCNC(=O)c1cccc(-c2cnc3c(NC=O)cc(-c4cccc(C(F)(F)F)c4)cn23)c1` it is -1.67%; for `Cc1ccc2[nH]c(=O)c(-c3nc4c(C)cccn4c3NCc3ccco3)cc2c1` it is 50.4% (active).
Regarding `COc1ccc(C2=NOC(C(=O)NCc3ccco3)C2)cc1OC` (configuration not stated), the inhibition (reported as % activation of signal) is 1.36%.
The figure for `CC(Sc1cccc[n+]1[O-])C(=O)Nc1cccc(S(=O)(=O)N2CCOCC2)c1` (configuration not stated) is 1.02%; for `O=C(CCN1CCc2ccccc2C(O)(c2ccccc2)C1)c1ccc2c(c1)OCCO2` (configuration not stated) it is -2.82%; for `CCCCN1CC(CO)Oc2cccc(F)c2S1(=O)=O` (configuration not stated) it is 0.29%.
In the case of `O=C(NNc1ccccn1)c1ccc(Cl)nc1` it was 80.7% (active); in that of `CC(C)c1ccc(Nc2nnc(SCC(=O)c3nnc(-c4ccccc4)o3)s2)cc1`, 79.2% (active); in that of `O=C(COC(=O)CSc1ccccc1)Nc1ccc(F)cc1F`, -0.57%.
In the case of `Cc1ccc(NC(=O)c2cc(-c3ccc(C)o3)nc3ccccc23)nc1` it was 76.5% (active); in that of `Oc1c(C(c2cccs2)N2CCN(c3ccc(F)cc3)CC2)sc2ncnn12` (configuration not stated), 5.11%.
In the case of `NC(c1ccccc1)c1csc(NC(=O)Nc2cccc(C(F)(F)F)c2)n1` (configuration not stated), the inhibition (reported as % activation of signal) is -22.9%.
The figure for `O=C(CN1CCCSc2ccccc21)N1CCN(S(=O)(=O)c2ccccc2)CC1` is -0.81%; for `O=C(Nc1nonc1-c1ccc(Cl)cc1)c1ccco1` it is 9.05%; for `CCC/C=C(\CCC)C(NC(=O)Cc1ccccc1)c1ccc(C(=O)OC)cc1` (configuration not stated) it is 64.2% (active).
As to `COc1cccc2cc(C(C)N(CCCN3CCOCC3)C(=O)Nc3ccc(Cl)cc3)oc12` (configuration not stated), the inhibition (reported as % activation of signal) is 0.19%.
In the case of `COc1ccccc1CCNC(=O)C1CCN(C(=O)/C=C/c2ccccc2)CC1` it was -0.55%; in that of `Cc1ccccc1-n1cc(CNC(=O)CC2C(=O)NCCN2C/C=C/c2ccccc2)cn1` (configuration not stated), 68.2% (active).
Turning to `COc1ccc(NCc2nnc(SCc3ccccc3)n2-c2ccc(OC)cc2)cc1`, the inhibition (reported as % activation of signal) was -3.05%.
The figure for `O=C(CCN1C(=O)C2C3C=CC(C3)C2C1=O)Nc1ccccc1F` (configuration not stated) is 75.5% (active); for `O=C(COC(=O)CCC(=O)c1cccs1)NCc1ccco1` it is 72.8% (active).
Turning to `Cc1ccc2cc(C)c(N3CCC(C)CC3)nc2c1`, the inhibition (reported as % activation of signal) was 80.8% (active).
In the case of `CCCCNc1c(-c2cccc(Sc3ccc(OC)cc3)c2)nc2ccccn12` it was -24.9%; in that of `COc1cccc(-c2cc3nc(NCc4ccccc4OC)n(C)c(=O)c3s2)c1`, -11.8%; in that of `CCc1ccc(C(=O)C(C)OC(=O)CN2C(=O)NC3(CCCC3)C2=O)cc1` (configuration not stated), 3.64%.
In the case of `CCOc1cc(NC(=S)NCc2ccco2)c(OCC)cc1NC(=O)c1ccco1` it was -8.9%.
The figure for `C=CCn1c(=S)[nH]c2scc(-c3ccco3)c2c1=O` is 94.1% (active); for `CCCOc1ccc(Cc2c(Cl)nc(SC)nc2NC)cc1` it is 5.36%.
With `COc1cc(-c2nnc(NC(=O)C3=COCCO3)o2)cc(OC)c1OC`, the inhibition (reported as % activation of signal) was 0.63%.
In the case of `COc1cc(OC)cc(-c2sc3ccc(OC)cc3c2-c2ccc3cc[nH]c3c2)c1` it was -17.8%; in that of `O=C1CC(Cc2ccc(Cl)cc2)C(=O)N1c1cc(Cl)ccn1` (configuration not stated), 1.99%; in that of `CO/N=C/c1ccc(N2CCN(C(=O)c3cccc(Cl)c3)CC2)c([N+](=O)[O-])c1`, -5.17%.
In the case of `O=C(NNC(=O)c1ccc(Cl)nc1)c1ccc(Br)cc1` it was 5.15%; in that of `COc1cccc(/C=C2\SC(=N)N(c3ccc(F)cc3)C2=O)c1`, 29.4%.
The figure for `O=c1[nH]c(/C=C/c2cccc(Br)c2)nc2ccccc12` is 53% (active); for `Cn1c(Nc2ccc(F)cc2)nc2cc(-c3ccsc3)sc2c1=O` it is 1.88%.
With `CC1C(c2ccccc2)=[N+]([O-])C2(CCCC2)N1O` (configuration not stated), the inhibition (reported as % activation of signal) is 1.84%.
Consider `O=C(c1ccc(S(=O)(=O)NCc2ccco2)cc1)N1CCN(c2ccccc2)CC1`, for which the inhibition (reported as % activation of signal) was 3.68%.
